The supplement of paper PMC10849652
The full data set covers some 7,900 targets. This sample favours those with a hit. About 0.6% of all pairs of compound and target were hits.

Tests used:
Assay in all cases: log2 fold change, soluble protein after heating vs DMSO (PISA); higher = thermal stabilisation; K562 cells, 10 uM, 30 min; active = over 0.2 and 3.5 SD of the protein, either way, in both replicates (recomputed)
[1] = biological target: AAGAB (UniProt Q6PD74)
Method in brief: (§1)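 Soluble protein was defined as the supernatant after 21,000xg for 90 min. It came from K562 cells at 2×10^6 cells/mL given 10 μM compound for 30 min, heated in aliquots for 3 min across 48°C-58°C, pooled, and extracted in PBS with 0.5% NP-40 at 4°C, and was quantified by TMTpro 16plex LC-MS/MS with equalised channel sums. Thermal stability against control samples, from duplicates, is reported as log2 fold change.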

[2] = biological target: AAK1 (UniProt A0A096LP25)
Method in brief: as §1

[3] = biological target: AAK1 (UniProt Q2M2I8)
Chain of AAK1 (UniProt Q2M2I8) (Q2M2I8 whole entry, looked up): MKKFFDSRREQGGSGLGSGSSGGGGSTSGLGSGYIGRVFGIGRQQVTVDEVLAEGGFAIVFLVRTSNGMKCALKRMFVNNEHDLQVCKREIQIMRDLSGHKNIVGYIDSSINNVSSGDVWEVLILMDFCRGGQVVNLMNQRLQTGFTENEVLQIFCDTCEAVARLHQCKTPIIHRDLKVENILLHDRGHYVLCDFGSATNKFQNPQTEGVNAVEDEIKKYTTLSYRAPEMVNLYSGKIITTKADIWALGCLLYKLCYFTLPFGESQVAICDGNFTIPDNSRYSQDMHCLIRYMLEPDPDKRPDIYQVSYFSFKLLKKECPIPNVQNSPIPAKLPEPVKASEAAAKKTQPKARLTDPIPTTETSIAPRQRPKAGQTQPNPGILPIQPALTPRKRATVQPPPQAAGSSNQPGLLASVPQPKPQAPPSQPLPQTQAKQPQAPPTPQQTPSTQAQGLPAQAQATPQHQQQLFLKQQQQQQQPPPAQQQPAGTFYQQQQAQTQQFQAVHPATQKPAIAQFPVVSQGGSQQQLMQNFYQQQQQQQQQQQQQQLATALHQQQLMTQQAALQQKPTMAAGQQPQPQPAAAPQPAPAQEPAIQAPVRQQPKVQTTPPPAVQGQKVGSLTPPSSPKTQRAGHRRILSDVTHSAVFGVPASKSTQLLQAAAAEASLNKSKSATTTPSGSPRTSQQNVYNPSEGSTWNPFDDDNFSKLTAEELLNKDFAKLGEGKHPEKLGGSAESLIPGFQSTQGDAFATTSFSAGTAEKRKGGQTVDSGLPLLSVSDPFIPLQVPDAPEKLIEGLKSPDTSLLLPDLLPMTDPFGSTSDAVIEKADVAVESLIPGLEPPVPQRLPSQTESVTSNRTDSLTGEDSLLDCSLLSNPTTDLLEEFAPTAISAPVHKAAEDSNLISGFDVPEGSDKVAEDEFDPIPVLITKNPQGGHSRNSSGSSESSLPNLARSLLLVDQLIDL
Method in brief: as §1

Measured: log2 fold change

Chain of AAGAB (Q6PD74 whole entry, looked up): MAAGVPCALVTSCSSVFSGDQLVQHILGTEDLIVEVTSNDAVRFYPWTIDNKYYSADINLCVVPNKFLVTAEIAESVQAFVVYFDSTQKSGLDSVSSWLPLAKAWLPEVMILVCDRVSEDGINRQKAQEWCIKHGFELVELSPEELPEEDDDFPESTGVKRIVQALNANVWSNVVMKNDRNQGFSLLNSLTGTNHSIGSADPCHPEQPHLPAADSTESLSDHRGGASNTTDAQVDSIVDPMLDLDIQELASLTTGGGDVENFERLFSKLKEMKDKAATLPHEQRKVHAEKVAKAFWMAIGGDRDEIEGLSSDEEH

c1cn2cc(-c3ccc4cn[nH]c4c3)nc(Nc3ccc(N4CCOCC4)cc3)c2n1 [entospletinib]
inactive: [1] 0.116 | [2] 0.224 | [3] 0.132

C#Cc1cccc(Nc2ncnc3cc(OCCOC)c(OCCOC)cc23)c1 [erlotinib]
inactive: [1] 0.251 | [2] 0.043 | [3] -0.028

C/C(=N\NC(=O)c1cccc(S(=O)(=O)N2CCOCC2)c1)c1cc(Cl)ccc1O
inactive: [1] 0.088 | [2] -0.092 | [3] -0.055

O=C(CCCCCCC(=O)Nc1ccccc1)NO [vorinostat]
inactive: [1] -0.009 | [2] -0.007 | [3] 0.074

Cn1cc(-c2ccc3c(c2)CCN3C(=O)Cc2cccc(C(F)(F)F)c2)c2c(N)ncnc21
inactive: [1] -0.197 | [2] -0.05 | [3] -0.011

NC(=O)Nc1cc(-c2cccc(F)c2)sc1C(=O)N[C@H]1CCCNC1
inactive: [1] -0.071 | [2] 0.318 | [3] 0.28

C[C@H](Nc1ncnc2nc[nH]c12)c1cc2cccc(Cl)c2c(=O)n1-c1ccccc1 [duvelisib]
inactive: [1] -0.1 | [2] 0.007 | [3] 0.186

CNCc1ccc(-c2[nH]c3cc(F)cc4c3c2CCNC4=O)cc1 [rucaparib]
inactive: [1] 0.055 | [2] 0.007 | [3] -0.013

CS(=O)(=O)N1CCN(Cc2cc3nc(-c4cccc5[nH]ncc45)nc(N4CCOCC4)c3s2)CC1 [pictilisib]
inactive: [1] 0.039 | [2] 0.16 | [3] 0.087

Cc1nc(Nc2ncc(C(=O)Nc3c(C)cccc3Cl)s2)cc(N2CCN(CCO)CC2)n1 [dasatinib]
inactive: [1] -0.161 | [2] -0.18 | [3] -0.203

C[C@@H]1COCCN1c1cc(C2(S(C)(=O)=O)CC2)nc(-c2cccc3[nH]ccc23)n1
inactive: [1] -0.035 | [2] 0.012 | [3] 0.028

CNC(=O)c1ccc(Nc2ncc(C(F)(F)F)c(NCc3nccnc3N(C)S(C)(=O)=O)n2)cc1 [defactinib]
inactive: [1] -0.187 | [2] 0.037 | [3] -0.106

Cc1ccc(NC(=O)c2ccc(CN3CC[C@H](N(C)C)C3)c(C(F)(F)F)c2)cc1Nc1nccc(-c2cncnc2)n1 [bafetinib]
inactive: [1] -0.046 | [2] -0.058 | [3] -0.016

CCN(CC)Cc1ccc2cc(COC(=O)Nc3ccc(C(=O)NO)cc3)ccc2c1 [givinostat]
inactive: [1] -0.004 | [2] 0.056 | [3] 0.042

COC(=O)N[C@@H](C)CNc1nccc(-c2cn(C(C)C)nc2-c2cc(Cl)cc(NS(C)(=O)=O)c2F)n1 [encorafenib]
inactive: [1] 0.045 | [2] 0.033 | [3] -0.047

CC(C)(C)Cn1c(N)nc2ccc(-c3[nH]c(C(C)(C)C)nc3-c3ccc(F)cc3)nc21 [ralimetinib]
inactive: [1] 0.065 | [2] -0.01 | [3] 0.04

CN1CCN(CCOc2cc(OC3CCOCC3)c3c(Nc4c(Cl)ccc5c4OCO5)ncnc3c2)CC1 [saracatinib]
inactive: [1] 0.168 | [2] 0.147 | [3] 0

CCCS(=O)(=O)Nc1ccc(F)c(C(=O)c2c[nH]c3ncc(-c4ccc(Cl)cc4)cc23)c1F [vemurafenib]
inactive: [1] -0.012 | [2] -0.016 | [3] 0.147

Cc1cccc(-c2[nH]c(C(C)(C)C)nc2-c2ccc3nccnc3c2)n1
inactive: [1] -0.036 | [2] 0 | [3] 0.015

COc1cc(Nc2ncc3c(n2)-c2ccc(Cl)cc2C(c2c(F)cccc2OC)=NC3)ccc1C(=O)O [alisertib]
inactive: [1] 0.062 | [2] 0.002 | [3] 0.576

O=C(CCCCCCNC(=O)c1cnc(N(c2ccccc2)c2ccccc2Cl)nc1)NO [citarinostat]
inactive: [1] 0.024 | [2] -0.014 | [3] -0.015

CN1CCc2c(c3ccccc3n2Cc2ccc(C(=O)NO)cc2)C1 [Tubastatin A]
inactive: [1] 0.016 | [2] -0.05 | [3] 0.003
